According to PubChem BioAssay AID493168 (National Center for Advancing Translational Sciences (NCATS), 2011):
Records with an inconclusive call do not appear. A call without a number means that no potency is given here. Activity calls are given as the source filed them. Calls come from the whole dose curve; as a rule, active = well fitted inhibition curve with a large enough effect; inconclusive = small, poorly fitted or top-dose-only effect, or effect the other way; inactive = flat fitted curve, though single readings scatter.

Target: Ubiquitin carboxyl-terminal hydrolase 2 (Homo sapiens) (UniProt O75604)
Assay: Confirmation Assay for Inhibitors of Ubiquitin-specific Protease USP2a Using CHOP2 as the Reporter; note: nearly all actives have a fitted effect of over 55% in size
Procedure, shortened: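 Ub-CHOP2 cleavage coupled to reporter activation was read by fluorescence after 60 min at RT, with 25 nM final Ub-CHOP2 and substrate. Enzyme (10 nM final USP2 core) first sat 30 min with compound; data were normalized to NEM and fitted to concentration-response curves.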
Potency is the fitted concentration of half-maximal effect.

Sequence of Ubiquitin carboxyl-terminal hydrolase 2 (Homo sapiens) (O75604 whole entry, looked up): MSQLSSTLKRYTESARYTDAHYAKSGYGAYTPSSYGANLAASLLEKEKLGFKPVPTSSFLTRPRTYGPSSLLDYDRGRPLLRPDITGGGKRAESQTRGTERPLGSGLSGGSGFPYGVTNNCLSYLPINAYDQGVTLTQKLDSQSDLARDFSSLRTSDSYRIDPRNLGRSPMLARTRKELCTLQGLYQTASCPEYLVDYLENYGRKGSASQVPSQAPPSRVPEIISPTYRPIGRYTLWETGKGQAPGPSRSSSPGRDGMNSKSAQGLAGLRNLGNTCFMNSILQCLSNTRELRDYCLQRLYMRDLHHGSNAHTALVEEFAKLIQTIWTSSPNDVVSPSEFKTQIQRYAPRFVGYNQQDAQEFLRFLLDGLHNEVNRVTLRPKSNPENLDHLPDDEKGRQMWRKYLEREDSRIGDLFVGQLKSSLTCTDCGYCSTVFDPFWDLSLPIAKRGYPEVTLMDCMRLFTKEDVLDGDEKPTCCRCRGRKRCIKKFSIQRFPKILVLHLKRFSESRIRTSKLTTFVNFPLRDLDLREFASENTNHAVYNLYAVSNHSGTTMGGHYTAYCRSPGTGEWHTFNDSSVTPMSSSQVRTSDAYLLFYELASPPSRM

In the case of CN(C)c1cccc(C(=O)NNC(=O)C23CC4CC(CC(C4)C2)C3)c1, the Potency is reported as “inactive”.
CC1Cc2ccccc2N1C(=O)Cn1c(=O)oc2cc(S(=O)(=O)NC3CCCC3)ccc21 (stereo not drawn) was tested, and the Potency was “inactive”.
In the case of Cc1c(C(=O)Nc2ccc3c4c(cccc24)CC3)cccc1[N+](=O)[O-], the Potency is reported as “inactive”.
In the case of COc1ccc(/C=C\C(=O)O[C@@H]2C(O)C(O[C@@H]3OC(C)[C@H](O[C@@H]4OCC(O[C@H]5O[C@H](CO)[C@@H](O)C(O)C5O)C(O)C4O)C(O)C3O)[C@H](OC(=O)[C@]34CCC(C)(C)C[C@@H]3C3=CCC5[C@@]6(C)CC(O)C(O[C@@H]7OC(CO)C(O)[C@H](O)[C@H]7O)[C@@](C)(C(=O)O)C6CC[C@@]5(C)[C@]3(CO)CC4)O[C@H]2C)cc1 (stereo partly drawn), the Potency is reported as “inactive”.
For Cc1n[nH]c(C)c1S(=O)(=O)N1CCCC(C(=O)NC2CCCc3ccccc32)C1 (stereo not drawn), the Potency was “inactive”.
In the case of CCCCNc1nc2ccccc2nc1NS(=O)(=O)c1cccs1, the Potency is reported as “inactive”.
In the case of CCOC(=O)Nc1nnc(CCc2ccccc2)s1, the Potency is reported as “inactive”.
Oc1ccc(/C=N/NC(=S)N/N=C/c2ccc(O)cc2)cc1 was tested, and the Potency was “inactive”.
COc1ccc(/C=N\NC(=O)c2cc(O)c(O)c(O)c2)cc1COc1ccc(C(=O)OCC(C)C)cc1 was tested, and the Potency was 14.7 µM (active).
For Cc1noc(NS(=O)(=O)c2ccc(N3CC(O)=C(c4ccccc4)C3=N)cc2)c1C, the Potency was “inactive”.
For CC(C)OCCCNC(=O)CN1C(=O)CC(C)(C)S(=O)(=O)c2ccccc21, the Potency was “inactive”.
With COc1cccc(NC(=O)c2ccccc2-c2nc(-c3cccc(C)c3)no2)c1 the Potency was “inactive”.
In the case of CC(=O)N1c2c(cc(Br)cc2S(=O)(=O)NCc2cccnc2)CC1C (stereo not drawn), the Potency is reported as “inactive”.
With Cc1ccc2[nH]c(C)c(CCNC(=O)c3cc4cc([N+](=O)[O-])ccc4oc3=O)c2c1 the Potency was “inactive”.
For COc1cc(C(=O)OCC(=O)Nc2c(F)c(F)c(F)c(F)c2F)cc(OC)c1OC, the Potency was “inactive”.
In the case of NC(=O)C[C@@H]1N[C@]2(C(=O)Nc3ccccc32)[C@@H]2C(=O)N(c3cc(C(F)(F)F)ccc3Cl)C(=O)[C@H]12, the Potency is reported as “inactive”.
With COc1ccc(CCN2C(=O)/C(=C\c3ccco3)SC2=S)cc1OC the Potency was “inactive”.
For COc1ccc2[nH]c(=O)c(CN(Cc3ccco3)Cc3nnnn3Cc3ccccc3)cc2c1, the Potency was “inactive”.
With Cc1ccc(N2CN=c3s/c(=C\c4cccnc4)c(=O)n3C2)cc1 the Potency was “inactive”.
In the case of Cc1cc(N2CCOCC2)nc(SCC(=O)c2ccc(Cl)cc2)n1, the Potency is reported as “inactive”.
For C(=N\N(c1ccccc1)c1ccccc1)/c1ccccn1, the Potency was “inactive”.
With COc1ccc(/C=N/NC(=O)c2nn(-c3ccccc3)c(=O)c3c(N)scc23)cc1 the Potency was “inactive”.
COc1cc(NC(=O)COC(=O)CSc2ccccc2F)c(C)cc1[N+](=O)[O-] was tested, and the Potency was “inactive”.
In the case of Nc1ccc(C2=Nc3cccc4cccc(c34)N2)cc1, the Potency is reported as “inactive”.
CCOc1ccccc1C(=O)N[C@H](C(=O)Nc1ccc(OC)c(S(=O)(=O)N2CCOCC2)c1)C(C)C was tested, and the Potency was “inactive”.
O=C(CNC(=O)c1ccco1)Nc1ccc(S(=O)(=O)N2CCCC2)cc1 was tested, and the Potency was “inactive”.
O=C1NC(=Nc2ccc3ccccc3c2)S/C1=C/c1ccco1 was tested, and the Potency was “inactive”.
CCOc1ccc(C(=O)c2ccc(OCC)c(N)c2)cc1N was tested, and the Potency was “inactive”.
CC1CCN(c2ccc3c(c2)S(=O)(=O)c2cccc(C(=O)NC4CC4)c2C3=O)CC1 was tested, and the Potency was “inactive”.
In the case of CC1(C)CC(=O)C2=C(C1)NCN(CCCN1CCOCC1)C2, the Potency is reported as “inactive”.
For CCCOc1ccc(-c2nc(C#N)c(N3CCN(CC)CC3)o2)cc1, the Potency was “inactive”.
In the case of C=CC#CC[N+]1(CC#Cc2ccccc2)CCOCC1, the Potency is reported as 3.69 µM (active).
In the case of C[C@H](CO)N1C[C@H](C)[C@@H](CN(C)S(=O)(=O)c2cn(C)cn2)Oc2ccc(NC(=O)Cn3cnnn3)cc2C1=O, the Potency is reported as “inactive”.
In the case of O=C(Cc1cc(=O)[nH]c(=O)[nH]1)NCC1CCCO1 (stereo not drawn), the Potency is reported as “inactive”.
In the case of COc1ccc(-n2c(O)c(/C=N/n3cnnc3)c3ccccc3c2=O)cc1, the Potency is reported as “inactive”.
With O=C(COc1ccccc1)NCc1nnc(SCC(=O)Nc2nccs2)n1-c1ccccc1 the Potency was “inactive”.
For COc1cccc(NC(=O)CSc2nncn2-c2ccccn2)c1, the Potency was “inactive”.
In the case of COC(=O)[C@@]12CCCCN1[C@H](c1ccc(-c3ccc(Cl)c(Cl)c3)cc1)[C@H]1C(=O)N(C)C(=O)[C@H]12, the Potency is reported as “inactive”.
For COC(=O)c1ccccc1NC(=O)CSc1nc(O)cc(=O)n1C1CCCC1, the Potency was “inactive”.
For CC(=O)OCC(=O)Nc1ccc(Cl)cc1Cl, the Potency was “inactive”.
For CC(C)CCn1c(CN2CCN(C(=O)c3ccco3)CC2)nc2c1c(=O)n(C)c(=O)n2C, the Potency was “inactive”.
For COc1cc(C2C(C#N)=C(N)Oc3c2ccc2ccccc32)ccc1OCC(=O)Nc1cccc(C)c1 (stereo not drawn), the Potency was “inactive”.
Cc1c(NC(=O)C2CCCN2S(=O)(=O)c2ccc(Cl)cc2)c(=O)n(-c2ccccc2)n1C (stereo not drawn) was tested, and the Potency was “inactive”.
In the case of COC(=O)CCC/C=C1/SCC(NC(=O)c2ccccc2)C1=O (stereo not drawn), the Potency is reported as “inactive”.
In the case of Cc1ccccc1C(=O)Nc1ccc2nc3n(c(=O)c2c1)CCC3, the Potency is reported as “inactive”.
With CC(=O)N1CCCc2cc(S(=O)(=O)CCC(=O)N3CCN(c4cccc(C)c4)C(C)C3)ccc21 (stereo not drawn) the Potency was “inactive”.
With CCCNC(=O)CS(=O)Cc1nc(-c2ccccc2C)oc1C (stereo not drawn) the Potency was “inactive”.
O=C(NCCCN1CCCC1=O)c1cccc(N2CCCC2=O)c1 was tested, and the Potency was “inactive”.
COc1cc(/C=C(/C(=O)c2cccs2)c2nc3ccccc3[nH]2)ccc1O was tested, and the Potency was “inactive”.
For C[C@@H]1CN([C@@H](C)CO)C(=O)c2cc(NC(=O)CCC(F)(F)F)ccc2O[C@H]1CN(C)S(=O)(=O)c1ccc(Cl)cc1, the Potency was “inactive”.
COC(=O)c1c(O)c2c([nH]c1=O)CCCC2 was tested, and the Potency was “inactive”.
In the case of COc1cccc(N2CCN(C(=O)CN(C)S(=O)(=O)c3ccc4c(c3)CCC(=O)N4)CC2)c1, the Potency is reported as “inactive”.
With O=C(COC(=O)c1c2c(nc3ccccc13)/C(=C/c1ccco1)CC2)NC1CCCC1 the Potency was 14.7 µM (active).
Cc1ccc(C)c(S(=O)(=O)c2c(N)n(/N=C/c3ccco3)c3nc4ccccc4nc23)c1 was tested, and the Potency was “inactive”.
In the case of O=C(CSc1ccc2nnc(-c3cccc(F)c3)n2n1)N1CCCc2ccccc21, the Potency is reported as “inactive”.
In the case of COC(=O)c1[nH]c2ccc(C)cc2c1NC(=O)CN1CCCc2ccccc21, the Potency is reported as “inactive”.
For Cc1ccc(C(=O)C(=S)N2CCOCC2)cc1, the Potency was “inactive”.
CN(c1ccccc1)S(=O)(=O)c1ccc(Cl)c(C(=O)NCCc2c[nH]c3ccccc23)c1 was tested, and the Potency was “inactive”.
For Cn1c(C(=O)NCCN2CCOCC2)cc2c(=O)n(C)c3ccccc3c21, the Potency was “inactive”.
With CCCCc1ccc(/C=C2/C(=O)ON=C2c2ccccc2)s1 the Potency was “inactive”.
In the case of Nc1cc(N)nc(SCC(=O)N2CCCCC2)n1, the Potency is reported as “inactive”.
O=C(Oc1ccccc1C(=O)Nc1ccccc1)c1ccccc1Br was tested, and the Potency was “inactive”.
In the case of CN(C)CCOCCP(=O)(c1ccccc1)c1ccccc1, the Potency is reported as “inactive”.
With Cc1cccn2c(=O)c3cc(C(=O)NCCN4CCOCC4)c(=N)n(CCN4CCOCC4)c3nc12 the Potency was “inactive”.
In the case of Oc1c(Cl)cc(Cl)c(Cl)c1Cc1c(O)c(Cl)cc(Cl)c1Cl, the Potency is reported as 5.21 µM (active).
In the case of O=C(COc1ccccc1)NCCSc1ccccc1, the Potency is reported as “inactive”.
In the case of CC(C)CC(=O)Nc1cccc(-c2nc3ccccc3o2)c1, the Potency is reported as “inactive”.
In the case of Cc1ccc(NC(=O)c2cc3c(=O)oc4ccccc4c3s2)nc1, the Potency is reported as “inactive”.
For NC(=O)c1ncc(C(F)(F)F)cc1Oc1cccc(F)c1, the Potency was “inactive”.
In the case of O=C(Cn1nc(-c2cccs2)ccc1=O)Nc1ccc(Br)cc1, the Potency is reported as “inactive”.
Cc1ccccc1OCCn1nc(C(=O)O)c2ccccc2c1=O was tested, and the Potency was “inactive”.
For CCN1C(=O)C(NC(C)=O)c2cc(OC)ccc21 (stereo not drawn), the Potency was “inactive”.
For O=C(c1ccccc1)N1CCN(C2C3CC4CC(C3)CC2C4)CC1 (stereo not drawn), the Potency was “inactive”.
COc1cccc(/C=N/n2c(SC)nnc2-c2ccccc2)c1O was tested, and the Potency was “inactive”.
With O=C(CSc1nc2ccccc2[nH]1)Nc1ccc2c(c1)OCCO2 the Potency was “inactive”.
With C#CCOCCOCCOCCNc1nc(N2CCN(C(=O)CCCCCCCCCCNC(=O)Cn3cc(CCCCCN)nn3)CC2)nc(N2CCN(C(=O)CCCCCCCCCCNC(=O)[C@H]([C@@H](C)CC)n3cc(CCCCCN)nn3)CC2)n1 the Potency was 4.65 µM (active).
CCOC(=O)COc1c(OC)cc(Cl)cc1C1Nc2ccccc2C(=O)N1c1ccccc1 (stereo not drawn) was tested, and the Potency was “inactive”.
O=C(Nc1cccc(-c2nn[nH]n2)c1)c1ccc(Br)s1 was tested, and the Potency was 5.21 µM (active).
In the case of O=C(C[n+]1ccc(-c2cc(C(=O)Nc3cccc(C(F)(F)F)c3)c3ccccc3n2)cc1)c1cccc([N+](=O)[O-])c1, the Potency is reported as “inactive”.
In the case of O=C(Nc1cccc(C(F)(F)F)c1)/C(=C\c1ccco1)NC(=O)c1cccs1, the Potency is reported as “inactive”.
For Cc1cc(-c2csc(NC(=O)c3ccc(=O)[nH]c3)n2)c(C)n1Cc1ccccc1, the Potency was “inactive”.
In the case of C#CCOCCOCCOCCNc1nc(N2CCN(C(=O)CCCCCCCCCCNC(=O)Cn3cc(CCCCCN)nn3)CC2)nc(N2CCN(C(=O)CCCCCCCCCCNC(=O)Cn3cc(CCCCCN)nn3)CC2)n1, the Potency is reported as 10.4 µM (active).
In the case of CCCn1c(NC(=O)c2ccc(Br)cc2)nc2ccccc21, the Potency is reported as “inactive”.
O=C1NCC(CN(c2ccccc2)c2ccccc2)O1 (stereo not drawn) was tested, and the Potency was “inactive”.
N#CCC(=O)Nc1ccc(C(=O)OCC(=O)NCc2ccc3c(c2)OCO3)cc1 was tested, and the Potency was “inactive”.
With COc1ccc(Cc2nnc(NC(=O)Cc3cccs3)s2)cc1 the Potency was 11.7 µM (active).
For CCc1nnc(NC(=O)CSc2nccn2-c2cccc(C)c2)s1, the Potency was “inactive”.
For COc1ccccc1-c1nnc(SCC(=O)Nc2nc(-c3ccccc3)cs2)n1C, the Potency was “inactive”.
In the case of CN(CC(=O)Nc1cccc2ccccc12)C(=O)c1ccc(NC(=O)CC#N)cc1, the Potency is reported as “inactive”.
In the case of N#C/C(=C\c1ccc(O)c(O)c1)C(=O)Nc1cccc2ncccc12, the Potency is reported as 18.5 µM (active).
With Cc1ccc(S(=O)(=O)Nc2cc(C)c(O)c(S(=O)(=O)c3ccc(C)cc3)c2)cc1 the Potency was “inactive”.
CCC(C(=O)Nc1nnc(-c2ccco2)s1)c1ccccc1 (stereo not drawn) was tested, and the Potency was “inactive”.
With Cc1c(NC(=O)C2CCCN(S(=O)(=O)c3cnc[nH]3)C2)c(=O)n(-c2ccccc2)n1C (stereo not drawn) the Potency was “inactive”.
